# Shown is part of a subset that was picked to be rich in hits.
# HIV RNase H inh = inhibitors of HIV-1 reverse transcriptase RNase H. RT-RNase H RNA/DNA duplex cleavage, fluorescence. 1.9% of 65,000 active. P04585. AID 565. inhibition, % at 10 µM; in the data active = inhibition above about 50%
# RmlC RmlD mix = mixture blocks RmlC and RmlD coupled enzyme activity. 0.39% of 110,000 active. RmlC/RmlD coupled enzyme inhibition, 384-well mixture HTS. inhibition, % at 5.5 µM. AID 1532; in the data active = inhibition above about 30%, passing the limit was not always enough
# Active calls of the source: *; . = no result given.
SMILES,HIV RNase H inh,RmlC RmlD mix
CCc1nnc(NC(=O)c2ccc3c(c2)C(=O)N(CC)C3=O)s1,.,8
COCCN1CCN(C(=O)c2ccc3c(c2)S(=O)(=O)c2ccccc2C3=O)CC1,.,9
CCOc1ccc2cc(C#N)c(SCC(=O)NC(C)CC)nc2c1 (configuration not stated),58*,-1
O=C(Nc1ccncc1)c1c(O)c2ccccc2n(Cc2ccccc2)c1=O,4,.
O=C(CCc1ccccc1)Nc1nc2ccc(S(=O)(=O)N3CCOCC3)cc2s1,64*,8
COc1cccc(/C=N/NC(=O)C(=O)NCc2ccco2)c1O,.,-1
COC(=O)Oc1c(Br)c(=O)oc2ccccc12,-20,30*
CCOC(=O)c1cc2c(=O)n3ccccc3nc2n(CCCOC)c1=NC(=O)C(C)(C)C,-1,22
C=C[C@H]1[C@H](OC2OC(CO)C(O)C(O)C2O)OC=C(C(=O)OC)[C@H]1C[C@H]1CC(=O)C[C@H](CC(=O)CCc2ccc(O)cc2)O1 (some centres not stated),.,-13
CN1C=CC2=C(C#N)C(N)C(C#N)(C#N)[C@H](c3ccccc3)[C@H]2C1 (some centres not stated),.,7
CCn1c(=N)c(C(=O)NCc2cccnc2)cc2c(=O)n3cccc(C)c3nc21,-33,.
COc1ccc(C2CC(=O)C(C=NCCN3CCOCC3)=C(O)C2)cc1 (configuration not stated),54*,-26
CCOC(=O)CSc1nc(C)cc(C)c1C#N,.,-4
CCCCCC(=O)N(O)C1CC(=O)N(c2ccccc2)C1=O (configuration not stated),16,6
CCC(C)(C)c1nnc(NC(=O)c2ccc([N+](=O)[O-])cc2)s1,.,-9
COc1ccc(OC)c2[nH]c(C(=O)O)cc12,.,-15
COc1ccc(C2CC(=O)N3CN(c4ccc(C)c(Cl)c4)CSC3=C2C#N)cc1OC (configuration not stated),18,-11
Cc1ccc(C(=O)Nc2ccon2)cc1S(=O)(=O)N1CCCC1,.,0
O=C(CCCCO)CCCCCCCC[C@H]1N[C@H](CO)[C@H](O)[C@@H]1O[C@@H]1O[C@H](CO)[C@@H](O)[C@H](O)[C@H]1O,.,-21
Cc1ccc(C)c(NC(=S)c2ccccn2)c1,.,2
CCn1c(CCNC(=O)c2cccs2)nnc1SCC(=O)c1ccc(OC)cc1,57*,-6
CNC(=O)c1cc2c(=O)n3cccc(C)c3nc2n(C(C)C)c1=N,-34,89*
O=C(Nc1sc2c(c1C(=O)O)CCC2)c1ccco1,.,15
O=P(OC1CCCCC1)(OC1CCCCC1)C(O)c1ccccc1 (configuration not stated),.,-19
O=C(NCc1nc2ccccc2[nH]1)C1=C[C@H](c2ccc3c(c2)OCO3)C[C@H](OCCCCO)O1,.,-12
SMILES,HIV RNase H inh,RmlC RmlD mix
CCc1nc2ccc(C)cc2c(C(=O)NC2CCCCC2C)c1C (configuration not stated),.,9
Cc1cc(=O)[nH]c2c(C)c(N)ccc12,-2,59*
CCc1ccc(C2CC(=O)N3CN(c4ccccc4)CSC3=C2C#N)cc1 (configuration not stated),62*,-6
CN1C(C(=O)NCc2ccc(OC(F)(F)F)cc2)CC2Cn3c(nc4cc(Cl)c(Cl)cc43)C21 (configuration not stated),.,3
O=C(c1ccccc1)c1cnc(Nc2ccccc2Cl)s1,.,-21
CC1(C)Cc2c(C#N)c(N3CCN(C(=O)c4ccccc4)CC3)nc(-c3ccco3)c2CS1,56*,-25
Oc1ccccc1C(=S)N1CCCCC1,53*,-2
Clc1ccccc1-c1nnc2sc(-c3ccncc3)nn12,-63,3
Cc1nnc(NC(=O)c2ccc(-c3cccc(C(F)(F)F)c3)o2)s1,57*,1
CCN(CCO)c1nc(SC)nc2c1sc1nc(-c3ccco3)c3c(c12)CCC3,.,6
Cc1cc(=O)oc2cc(OCC(=O)OCC(=O)NCc3ccc4c(c3)OCO4)ccc12,-3,37*
Cc1ccc2c(c1)c1ncnc(N3CCC4(CC3)OCCO4)c1n2C,-15,-28
Cc1ccc(C)c(OCC(=O)Nc2nonc2NC(=O)COc2cc(C)ccc2C)c1,73*,1
C=CCn1c(Cc2nc3ccc(Cl)cc3[nH]2)n[nH]c1=S,58*,12
O=c1nc2s/c(=C\c3ccco3)c(=O)n2nc1Cc1ccc(F)cc1,53*,-11
CCOC(=O)c1c(C)oc2c1c(C(c1cccnc1)N1CCN(C)CC1)c(O)c1ccccc12 (configuration not stated),60*,.
Cc1cccc(C)c1NC(=O)CSCC(=O)O,-4,.
CC(NC(=O)Nc1nnc(C(F)(F)F)s1)N1C(=O)C2C3C=CC(C3)C2C1=O (configuration not stated),-8,6
CC(=O)n1cc([C@H]2C=C(C(N)=O)O[C@@H](OCc3ccc(CO)cc3)C2)c2ccccc21,.,12
